{"source": "PubChem BioAssay AID488890", "about": "(Southern Research Specialized Biocontainment Screening …, 2010)", "note": "About 1,300 (0.41%) of roughly 320,000 compounds were called active. Roughly 3% stayed inconclusive and do not appear here. The rule behind the calls is not given here. Not all results are given here. Entries with a potency or affinity are not part of this list."}
{"test": "growth inhibition of non-replicating M. tuberculosis (AID 488890);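 note: plate controls were DMSO cells for no effect and high antibiotic wells for full effect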", "conditions": "Mycobacterium tuberculosis non-replicating, at 25 µM, stronger effect = higher value", "units": {"inhibition": "%"}}
{"compound": "CCOC(=O)c1cc(=O)cc(C(=O)OCC)o1", "inhibition": -3.36}
{"compound": "CCOC(=O)c1cc(=O)c2c([N+](=O)[O-])ccc(OC)c2o1", "inhibition": -14.2}
{"compound": "COc1cccc(C(=O)NCC(=O)NCc2cc(=O)n(C)c(=O)n2C)c1OC", "inhibition": -9.9}
{"compound": "O=C1CNC(=S)N1C1CCCCCC1", "inhibition": 0.27}
{"compound": "O=C(CCN1C(=O)S/C(=C\\c2ccc(F)cc2)C1=O)Nc1ccc(O)cc1C(=O)O", "inhibition": 24.1}
{"compound": "O=C(CCN1C(=O)S/C(=C/c2ccc(F)cc2)C1=O)Nc1ccc(O)c(C(=O)O)c1", "inhibition": -1.86}
{"compound": "CCCn1c(=O)c2ccccc2n2c(SCc3nnc(-c4ccccc4Br)o3)nnc12", "inhibition": -5.68}
{"compound": "COC(=O)c1ccn(-c2nc(-c3ccco3)cc(C(F)(F)F)n2)n1", "inhibition": -17.4}
{"compound": "O=C(COc1ccccc1Cl)c1ccc2c(c1)CCCC2", "inhibition": 38.7}
{"compound": "Cc1ccc(CCC(=O)Nc2ccc([N+](=O)[O-])cc2Cl)o1", "inhibition": 75.5}
{"compound": "Cc1ccc(C)c(NC(=O)CCc2ccc(C)o2)c1", "inhibition": 79.3}
{"compound": "Cc1ccc(CCC(=O)Nc2ccc(N(C)C)cc2)o1", "inhibition": 39.5}
{"compound": "Cc1cccc(NC(=O)CCc2ccc(C)o2)c1", "inhibition": 25.7}
{"compound": "Cc1ccc(CCC(=O)Nc2ccc(Cl)cc2)o1", "inhibition": 79.5}
{"compound": "Cc1ccc(NC(=O)CCc2ccc(C)o2)c(C)c1", "inhibition": 68.3}
{"compound": "Cc1cccn2c(=O)c3cc(S(=O)(=O)c4ccccc4)c(=N)n(Cc4cccnc4)c3nc12", "inhibition": -4.09}
{"compound": "Cc1ccc(C(=O)N2CCC(C(=O)Nc3cccc([N+](=O)[O-])c3)CC2)cc1", "inhibition": 28.6}
{"compound": "Cc1ccccc1NC(=O)Cn1nc(C(=O)O)c2ccccc2c1=O", "inhibition": -3.67}
{"compound": "Cc1ccc(C)c(-n2c(-c3csc(C)c3)n[nH]c2=S)c1", "inhibition": 11.6}
{"compound": "CCCC(=O)Nc1ccc(C2C(=O)c3ccccc3C2=O)cc1", "inhibition": -4.62}
{"compound": "O=C(Nc1ccc(N2CCN(C(=O)c3ccccc3)CC2)cc1)c1ccc2c(c1)OCO2", "inhibition": 13.6}
{"compound": "CCOC(=O)N1CCC(NC(=O)CN(C)S(=O)(=O)c2cc3c(cc2Cl)NC(=O)CO3)CC1", "inhibition": 31.8}
{"compound": "CCOC(=O)N1CCC(NS(=O)(=O)c2cc3c(cc2C)NC(=O)CO3)CC1", "inhibition": 8.95}
{"compound": "O=C1NCC(O)=C1C=NCCO", "inhibition": -6.04}
{"compound": "Oc1ccccc1N=Cc1ccc[nH]1", "inhibition": 72.2}
{"compound": "CCOc1ccc(NC(=O)CSc2nc(-c3cccs3)cc(C(F)(F)F)n2)c([N+](=O)[O-])c1", "inhibition": 7.92}
{"compound": "CCN(CC)C(=O)CSc1nc2c(c(-c3cccnc3)c1C#N)CCCC2", "inhibition": 24}
{"compound": "CN(c1ccccc1)S(=O)(=O)c1ccc(C(=O)OCC(=O)NCc2ccco2)cc1", "inhibition": 18.2}
{"compound": "Cc1ccc(/C=N/NC(=O)c2cc(C)oc2C)o1", "inhibition": 3.1}
{"compound": "Nc1nonc1C(=O)N/N=C/c1ccc(Br)o1", "inhibition": -9.49}
{"compound": "O=C(N/N=C/c1ccc([N+](=O)[O-])cc1)c1cc2ccccc2o1", "inhibition": 6.74}
{"compound": "O=C(N/N=C/c1ccc([N+](=O)[O-])cc1)c1ccc(NS(=O)(=O)c2cccs2)cc1", "inhibition": 17.2}
{"compound": "O=C(N/N=C/c1cccc([N+](=O)[O-])c1)c1cc2ccccc2o1", "inhibition": 21.7}
{"compound": "Cc1cc(C(=O)N/N=C/c2ccc([N+](=O)[O-])cc2)c(C)o1", "inhibition": -13.2}
{"compound": "Nc1nonc1C(=O)N/N=C/c1ccc(-c2cccc([N+](=O)[O-])c2)o1", "inhibition": -4.42}
{"compound": "O=C(N/N=C/c1ccc([N+](=O)[O-])o1)c1ccccc1NS(=O)(=O)c1cccs1", "inhibition": 48}
{"compound": "O=S(=O)(Nc1nc2ccccc2nc1Cl)c1ccc2ccccc2c1", "inhibition": 47.8}
{"compound": "Cc1ccc(NC(=O)COC(=O)C2CCN(c3ccc(C(F)(F)F)cn3)CC2)cc1C", "inhibition": 14.8}
{"compound": "N#Cc1nc(N2CCCCC2)nc(N2CCOCC2)n1", "inhibition": 13.1}
{"compound": "C=CCn1c(CNC(=O)c2ccco2)nnc1SCC(=O)c1ccccc1", "inhibition": 12.6}
{"compound": "CCCn1c(=O)c(C(=O)NNS(=O)(=O)c2ccc(Cl)cc2)c(O)c2ccccc21", "inhibition": 30.4}
{"compound": "COc1cc(/C=N\\Nc2nncn2N)ccc1OC(C)=O", "inhibition": 8.91}
{"compound": "COc1ccc(S(=O)(=O)NC(CC(=O)NCCc2ccc(OC)c(OC)c2)c2ccco2)cc1", "note": "(stereo unspecified)", "inhibition": -6.87}
{"compound": "COCCSc1ccccc1C(=O)N1CCC(Cc2ccccc2)CC1", "inhibition": 12.1}
{"compound": "O=C(N/N=C/c1ccncc1)c1sc2ccccc2c1Cl", "inhibition": 67.1}
{"compound": "O=C(N/N=C/c1ccc([N+](=O)[O-])o1)c1ccc(O)cc1", "inhibition": 76.5}
{"compound": "CCN(CC)C(=O)Cn1cc(S(=O)(=O)CC(=O)Nc2ccc(F)cc2)c2ccccc21", "inhibition": -1.96}
{"compound": "C/C(=N\\Nc1ccccc1)c1c(O)cc(C)oc1=O", "inhibition": 54.3}
{"compound": "CCCCCCCCC(=O)N/N=C(\\C)c1ccco1", "inhibition": -9.44}
{"compound": "CCc1ccccc1N/N=C(/C)c1c(O)cc(C)oc1=O", "inhibition": 19.8}
{"compound": "CCc1ccc(OCC(=O)N/N=C(\\C)c2ccc(O)cc2O)cc1", "inhibition": 69}
{"compound": "C/C(=N\\NC(=O)c1ccccc1[N+](=O)[O-])c1c(O)cc(C)oc1=O", "inhibition": 11.3}
{"compound": "C/C(=N\\NC(=O)c1ccccc1O)c1c(O)cc(C)oc1=O", "inhibition": 76.5}
{"compound": "C/C(=N\\NC(=O)c1cccnc1)c1c(O)cc(C)oc1=O", "inhibition": -4.46}
{"compound": "CCCCCC(=O)c1ccc(O)cc1O", "inhibition": 44.3}
{"compound": "C/C(=C\\c1ccccc1)CN1CCC(C(=O)N2CCCC(C)C2)CC1", "note": "(stereo unspecified)", "inhibition": 22.3}
{"compound": "COc1ccc(S(=O)(=O)N(C)C[C@H]2Oc3ccc(NS(=O)(=O)c4cn(C)cn4)cc3C(=O)N([C@H](C)CO)C[C@@H]2C)cc1", "inhibition": -5.84}
{"compound": "O=C(CCc1nnc2ccc(NCc3ccco3)nn12)N1CCN(c2ccccc2F)CC1", "inhibition": 28.5}
{"compound": "O=C(COc1ccccc1)Nc1ccc(Cl)cc1Cl", "inhibition": 72.1}
{"compound": "Cn1cnc2cc(NS(=O)(=O)c3ccc(Br)cc3)ccc21", "inhibition": -3.25}
{"compound": "O=C(CCC(=O)c1ccc(F)cc1)OCc1nnc(-c2ccc([N+](=O)[O-])cc2)o1", "inhibition": 37}
{"compound": "Cc1cc(C(=O)N/N=C2\\CCCc3ccccc32)c(C)o1", "inhibition": 8.07}
{"compound": "CC(C)c1ccc2[nH]c3c(c2c1)[C@@H]1CCN2C(=O)CCC[C@H](C3)[C@H]12", "inhibition": 18.1}
{"compound": "Cc1c(NS(=O)(=O)c2ccc(N=NN(C)C)cc2)c(=O)n(-c2ccccc2)n1C", "inhibition": -13.3}
{"compound": "COc1ccc2sc(-c3ccccc3OC)c(-c3ccc4c(c3)OCCO4)c2c1", "inhibition": 17.4}
{"compound": "O=C1NC(=O)/C(=C/c2ccco2)N1", "inhibition": -3.62}
{"compound": "CSc1c2c(nc3ncnn13)CCC2", "inhibition": -27.5}
{"compound": "CC(C)CC1=NN(C(=O)c2ccncc2)C(O)(C(F)(F)F)C1", "note": "(stereo unspecified)", "inhibition": 47.5}
{"compound": "O=C(c1ccco1)N1N=C(c2ccc(Br)cc2)CC1(O)C(F)(F)F", "note": "(stereo unspecified)", "inhibition": 29.3}
{"compound": "Cc1ccc(C(=O)N2N=C(c3ccccc3)CC2(O)C(F)(F)F)o1", "note": "(stereo unspecified)", "inhibition": 58.8}
{"compound": "Cc1ccc(C2=NN(C(=O)c3ccco3)C(O)(C(F)(F)F)C2)cc1", "note": "(stereo unspecified)", "inhibition": 71.2}
